Results published in article PMC7819943, “Rice protein-binding microarrays: a tool to detect cis-acting elements near promoter regions in rice”.
Whole data set: some 68,000 sequences, median “fluorescence intensity (a.u.)” near 9,100, cut for the highest 2% near 16,000. Only a selection was taken, and the highest values are over-represented in it overall.

biological target: OsWRKY34 (Oryza sativa, UniProt Q0JBA9 1-250); assay: protein-binding microarray (RPBM); PBS, 2% BSA, 51.3 ng/ul salmon testes DNA, 50 uM zinc acetate, 200 nM TF, 25 C, 1 h; high values mean tight binding; conditions: protein: recombinant; tags: N-terminal polyhistidine and DsRed monomer fusion (pET32a); label: CyDye5-dUTP incorporated in the synthesized complementary strand; 3' TTTTT single-stranded linker to array surface; dsDNA, one strand shown
Sequence (Q0JBA9 entry or part of it): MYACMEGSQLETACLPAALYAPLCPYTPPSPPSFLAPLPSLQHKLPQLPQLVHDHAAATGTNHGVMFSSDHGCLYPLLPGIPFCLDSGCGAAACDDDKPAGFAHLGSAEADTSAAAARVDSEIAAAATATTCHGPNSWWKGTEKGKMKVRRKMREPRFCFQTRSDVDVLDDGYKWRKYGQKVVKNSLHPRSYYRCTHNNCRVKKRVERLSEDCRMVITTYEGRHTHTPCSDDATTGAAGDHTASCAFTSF
How it was run: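 Transcription factors were made in E. coli BL21-CodonPlus as N-terminal fusions to a polyhistidine tag and DsRed, then purified on Ni–NTA. After primer extension with Cy5-dUTP and blocking with 2% BSA, a custom Agilent array was exposed for 1 h at 25 °C to 200 nM protein in PBS, 2% BSA, salmon testes DNA and 50 µM zinc acetate. Washed arrays were scanned on an Axon 4000B, and the binding signal is per-feature fluorescence intensity in arbitrary units.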

Sequence	binding signal
ATTTTTACCCTTCTCCTGTGTTTTTGTTGCTGTGATTCAACGGAGTCACCTAGTGCAG	8570 fluorescence intensity (a.u.)
GTCGGGGAGGTCGGGGTCAGGGAGGTCGGGGCCGGTGATGCGGAGTCACCTAGTGCAG	18900 fluorescence intensity (a.u.)
GTCCTTTCAGTGTTGCGCTTTTGCTTATTGTAGTTATTGGCGGAGTCACCTAGTGCAG	16300 fluorescence intensity (a.u.)
ATACTACCTCCGTTTTTTAATAGATGACGTCGTTGACTTTCGGAGTCACCTAGTGCAG	14600 fluorescence intensity (a.u.)
ACGCCGTTGACTTTTTTAAACATGTTTGACTGTTCGTCTTCGGAGTCACCTAGTGCAG	38200 fluorescence intensity (a.u.)
ATGCCGTTGACTTTTTAAAATATATTTGACCATTTCCTATCGGAGTCACCTAGTGCAG	21700 fluorescence intensity (a.u.)
ACACCGCTGACTTTTTAAAACATGTTTTACCGTTCGTCTTCGGAGTCACCTAGTGCAG	13600 fluorescence intensity (a.u.)
CACCTGACCCATTCTTGCTTACCTTATATTTAGCATACTCCGGAGTCACCTAGTGCAG	8160 fluorescence intensity (a.u.)
GGTCTGGTTTTCCGTGTGTGCACGGTCGGGGTGCGCGTGGCGGAGTCACCTAGTGCAG	14300 fluorescence intensity (a.u.)
CTTCTTCGGATCACTCGGTTGGTTTCTTGGTTTCTTGGTTCGGAGTCACCTAGTGCAG	13000 fluorescence intensity (a.u.)
GGTTCGTTCGTTCCTCCCGCGGCGACGGGGTGGGGCACACCGGAGTCACCTAGTGCAG	8930 fluorescence intensity (a.u.)
ACTCACGCTTTAACACCAGGAATCTTATCTCTATCTCATCCGGAGTCACCTAGTGCAG	8460 fluorescence intensity (a.u.)
CCATGCTCGCGGCGTTTACTTTCCTCACTATTTTTTAGATCGGAGTCACCTAGTGCAG	9410 fluorescence intensity (a.u.)
GGCACGCTACTACTCCTACTATATGATAAAAAAACACTACCGGAGTCACCTAGTGCAG	8150 fluorescence intensity (a.u.)
TGTCTTTATTAAGTGCAAATGTATTTGGATTCCAACCCTTCGGAGTCACCTAGTGCAG	8180 fluorescence intensity (a.u.)
ACATATTGGTTGACTTTTTGCCGGGTCCACCGATTGGCACCGGAGTCACCTAGTGCAG	17700 fluorescence intensity (a.u.)
TTTCCGTACTAAATTTTGTTCATTCGTTTTATTTATTTTTCGGAGTCACCTAGTGCAG	17100 fluorescence intensity (a.u.)
CCCACCAGGCCACCAAACTCTCTCGGGCCGAAACGGTCAACGGAGTCACCTAGTGCAG	8380 fluorescence intensity (a.u.)
GGAGCACCTGTCGTGCGCTGCCGCCATGTACGCGGCGCCGCGGAGTCACCTAGTGCAG	8360 fluorescence intensity (a.u.)
GACTGGGCCGTTGACCAGACGTGTACCCCACCGGCCAGTCCGGAGTCACCTAGTGCAG	9290 fluorescence intensity (a.u.)

Sequence	binding signal
AGAATGGTCTTATATGTTGTGTAGTGGTGTGTGGGCGTGTCGGAGTCACCTAGTGCAG	8170 fluorescence intensity (a.u.)
ATTGTCTTGGCTGCTGTCTTTATAGTATTCACTCATCTGCCGGAGTCACCTAGTGCAG	18500 fluorescence intensity (a.u.)
ACATGGGAATTTTGGTGGGATGGGGATGGGGATGGGGAATCGGAGTCACCTAGTGCAG	34000 fluorescence intensity (a.u.)
GCTCAGATTGTTCATCAAGTTTTTCCTCTGTGCTCTGTTTCGGAGTCACCTAGTGCAG	8890 fluorescence intensity (a.u.)
ATTCCTATATTTTTCCTATGTTTTGTAATCCTCTGTTTTACGGAGTCACCTAGTGCAG	12600 fluorescence intensity (a.u.)
TGTTTGACGCCGTTGACTTTTTTAAACATGTTTGACCATTCGGAGTCACCTAGTGCAG	34200 fluorescence intensity (a.u.)
AAGCAGCAAAAGTCACACATACACTCTCTCTGCTACTACTCGGAGTCACCTAGTGCAG	8160 fluorescence intensity (a.u.)
CTATTATAGCGTGTCGGACACTGACTCCTCCCATGTTCCTCGGAGTCACCTAGTGCAG	11100 fluorescence intensity (a.u.)
TCTCCCTCAGTTACTGCCTTGCTCCCCAACCCCAGGAGCACGGAGTCACCTAGTGCAG	9230 fluorescence intensity (a.u.)
GCCTCGATCGCGGCGGTGGCGGTGGGGAGGGGAGCGCACCCGGAGTCACCTAGTGCAG	19000 fluorescence intensity (a.u.)
GCCATGGGGTTGACTCTCTGGGTGTTCTTGGTTTCTTGGCCGGAGTCACCTAGTGCAG	10500 fluorescence intensity (a.u.)
TCCCTCCCGTCTCGTCTCCGCTCATTGCGCCATCTCGCGCCGGAGTCACCTAGTGCAG	8660 fluorescence intensity (a.u.)
GCCGCTTGCCCTCGCAGCCGCTCCGCCTGCCTCCGCCCACCGGAGTCACCTAGTGCAG	10000 fluorescence intensity (a.u.)
AGGTCTTTTTCACGTCGCAACCATGGCTTCAAATTTTGCTCGGAGTCACCTAGTGCAG	11900 fluorescence intensity (a.u.)
CTTGATTACCCCGTAGTCAGGTTTGTATGACTAAGCAACCCGGAGTCACCTAGTGCAG	8980 fluorescence intensity (a.u.)
CCTCATCACAAAATGTTTGACGCTGTTGACTTTTTTAAAACGGAGTCACCTAGTGCAG	15900 fluorescence intensity (a.u.)
TATGCATCACCTCGTAATCCACAACTGACTTACCCTTTCTCGGAGTCACCTAGTGCAG	12300 fluorescence intensity (a.u.)
TTGGCCATGTTAATGTTTTACTGATCATCAATTTGGTTACCGGAGTCACCTAGTGCAG	8980 fluorescence intensity (a.u.)
TCTTGATTTTTGCATTAGTAGTAGTTGCGTCTTATATTTTCGGAGTCACCTAGTGCAG	12100 fluorescence intensity (a.u.)
GCGGCCGGTCCGAGCGAGCGGAGAGGGAGGAGGCGGGGAGCGGAGTCACCTAGTGCAG	8360 fluorescence intensity (a.u.)

Sequence	binding signal
ATTACCCTAATCATCATTCATTCATGTATAGCTCATCCTACGGAGTCACCTAGTGCAG	8810 fluorescence intensity (a.u.)
ACACTCAAACGACACTTCACGCATCTCTCCTGAAATCTTGCGGAGTCACCTAGTGCAG	8780 fluorescence intensity (a.u.)
AAACGCTATTGACTTTTTTTATAAATGTATGACCATTCGTCGGAGTCACCTAGTGCAG	10400 fluorescence intensity (a.u.)
GCGCCGTCCCTTCGGGCCCACAAGCCGTCCACCCACTTCCCGGAGTCACCTAGTGCAG	11300 fluorescence intensity (a.u.)
AAAGTTTTTTGTCGTTGTTTGTTTTCCAGTATTTGCTTTTCGGAGTCACCTAGTGCAG	18000 fluorescence intensity (a.u.)
GTTTTGAAAGGTATTGTTGGGTAGTAATAGGCTTCATCTTCGGAGTCACCTAGTGCAG	10200 fluorescence intensity (a.u.)
GGGTTGATGTGTGGTGAAGGGTAGGTAATTTGTAGGAGTACGGAGTCACCTAGTGCAG	10800 fluorescence intensity (a.u.)
TACTCCCTCCGTTTCAAATGACACCATTGACTTTTTAGCACGGAGTCACCTAGTGCAG	9430 fluorescence intensity (a.u.)
GTTGGTGTCCATCCGTTTCCGAGCCATTTTCATCCCTAATCGGAGTCACCTAGTGCAG	11600 fluorescence intensity (a.u.)
GCCGAGGGCGCCGCCGGCGTCGTCCGAGCTGTGCCGCGCGCGGAGTCACCTAGTGCAG	8640 fluorescence intensity (a.u.)
AAGATTCTTCTCTTCGTCGACGACCCGGCCTCTCGCTCTCCGGAGTCACCTAGTGCAG	9630 fluorescence intensity (a.u.)
CGGGGCGGCTGGCTTGACGCGTCATCTTCCCCGCGAAAATCGGAGTCACCTAGTGCAG	14000 fluorescence intensity (a.u.)
TGTTGACTTTTTAAAACATGTTTGACCGTTCATATTATTCCGGAGTCACCTAGTGCAG	15700 fluorescence intensity (a.u.)
CTCGTTGTCGTGCTGCTTGTAATTCATCTAGTTTGTCTACCGGAGTCACCTAGTGCAG	10000 fluorescence intensity (a.u.)
GTTTCGTGGTGGTTGCTGGGCTTTTCGTTGGCGTGGGTGGCGGAGTCACCTAGTGCAG	11500 fluorescence intensity (a.u.)
GGACGGAGGGGCGGGGTGCGACGCGGACGGCGGCGGCGGGCGGAGTCACCTAGTGCAG	13500 fluorescence intensity (a.u.)
CTTCTTCCACTTGAAGCTTTTTCTCTCTTGGTCTTATCCTCGGAGTCACCTAGTGCAG	9690 fluorescence intensity (a.u.)
ATCACCGTCCCCGCTGCCGCCACCCGCCACTGCCGCAGCGCGGAGTCACCTAGTGCAG	10800 fluorescence intensity (a.u.)
TCAACTGTACTGTACTCCACTCGCCGCACACACTGACACACGGAGTCACCTAGTGCAG	11200 fluorescence intensity (a.u.)
GTCCAGTGGACCAACCGGGTCACGGTCTCACGTGCCAAAGCGGAGTCACCTAGTGCAG	8710 fluorescence intensity (a.u.)
